Hit rate of the full screen: of about 220,000 compounds, about 830 (0.38%) were called active.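 The calls were made as follows: active = compound inhibiting the enzyme by more than half at any dose during confirmatory dose-response retesting; inconclusive = strong single-dose inhibitors picked by rank but not retested; inactive = the rest.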 Not all results are given here. Entries with a potency or affinity are not part of this list. Residues, ends and D or L forms follow the SMILES beside them. *: point of attachment. Boc = CC(C)(C)OC(=O)*
Biological target: Leucine aminopeptidase (Plasmodium falciparum (isolate 3D7)) (UniProt Q8IL11)
Experiment: P. falciparum M17LAP inhibitors, primary screen, biochemical, fluorogenic H-Leu-NHMec substrate, 1536-well (AID 1619);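 also: plate controls were full reaction with DMSO carrier for no effect and no enzyme background for full effect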
Conditions: recombinant M17LAP, H-Leu-NHMec fluorogenic kinetic assay; at 30 µM; stronger effect = higher value

Leucine aminopeptidase (Plasmodium falciparum (isolate 3D7)), sequence (Q8IL11 whole entry, looked up): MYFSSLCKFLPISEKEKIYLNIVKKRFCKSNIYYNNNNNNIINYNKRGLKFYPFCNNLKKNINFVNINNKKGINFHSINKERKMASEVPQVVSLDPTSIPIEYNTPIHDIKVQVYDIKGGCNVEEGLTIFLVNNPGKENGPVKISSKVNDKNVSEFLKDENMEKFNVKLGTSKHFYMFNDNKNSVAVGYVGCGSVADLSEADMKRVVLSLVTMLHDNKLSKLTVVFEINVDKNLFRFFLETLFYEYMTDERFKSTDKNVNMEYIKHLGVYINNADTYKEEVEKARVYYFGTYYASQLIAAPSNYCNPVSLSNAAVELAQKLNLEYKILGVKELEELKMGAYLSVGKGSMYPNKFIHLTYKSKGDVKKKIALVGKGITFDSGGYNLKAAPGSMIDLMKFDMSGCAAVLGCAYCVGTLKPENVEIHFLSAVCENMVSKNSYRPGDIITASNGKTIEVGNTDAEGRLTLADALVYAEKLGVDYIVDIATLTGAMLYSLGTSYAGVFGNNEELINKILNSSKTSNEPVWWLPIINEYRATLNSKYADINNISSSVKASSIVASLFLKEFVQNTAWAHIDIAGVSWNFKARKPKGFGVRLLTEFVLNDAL

inhibition, inactive:
Cc1ccc(C(=O)c2cn[nH]c2-c2ccccc2O)cc1 44.9%
CCOC(=O)C1(C(=O)OCC)C(c2ccccc2)CC(O)N1C(C)=O (configuration not stated) 1.54%
NC(=O)c1ccc(NC(=O)c2ccccc2S(=O)(=O)c2ccccc2[N+](=O)[O-])cc1 9.64%
O=C(O)CC/C(=N\NC(=O)c1ccccc1)c1cccs1 18.4%
COC(=O)N/N=C(\CCC(=O)O)c1cccs1 6.69%
Brc1ccc(/C=N/Nc2ncnc3c2cnn3Cc2ccccc2)cc1 -4.47%
Cc1nnc(SCC(=O)c2ccc(C(C)C)cc2)s1 -0.89%
CC(C)c1ccc(C(=O)CSc2n[nH]c(-c3ccncc3)n2)cc1 6.54%
Nc1nc(SCC(=O)Nc2ccc([N+](=O)[O-])cc2Br)n[nH]1 10.2%
COc1ccccc1NC(=O)CSc1ncn(-c2ccccc2)n1 5.61%
COc1ccccc1NC(=O)CSc1nc(N)cc(N)n1 10.8%
NC(=O)SCC(=O)Nc1ccccc1C(=O)O 9.51%
O=C(CSc1ccccc1)Nc1ccccc1C(=O)O 18.8%
CC(C)c1nc(SCC(=O)Nc2ccc([N+](=O)[O-])cc2Br)n[nH]1 6%
Cc1cc(C)cc(N2C(=O)CC(N(C(=O)c3ccco3)c3cc(C)cc(C)c3)C2=O)c1 (configuration not stated) 3.47%
CC(C)c1ccc(Nc2ncccc2C(=O)O)cc1 13.8%
CC1CN(Cc2ccc(C#N)cc2Cl)CC(C)O1 (configuration not stated) -2.17%
C/C(CCN1CCc2nc(-c3ccccc3)c(-c3ccccc3)cc2C1)=N\O[C@H](C)c1cn([C@H](CO)Cc2ccccc2)nn1 12.6%
Cc1oc(C)c(C(N)=O)c1C(N)=O -4.4%
Cc1cc(C)nc(SCC(=O)Nc2ccc(S(=O)(=O)N3CCCCC3)cc2)n1 -1.67%
O=C(CSc1ncccn1)Nc1ncc(C(F)(F)F)cc1Cl -4.61%
COc1ccccc1N1CCN(C(=O)CSc2nc(C)cc(=O)[nH]2)CC1 12.1%
O=C(CSc1ncccn1)Nc1ccc(S(=O)(=O)N2CCCCC2)cc1 -1.15%
COc1ccccc1NC(=O)CSc1nccc(=O)[nH]1 28.1%
COc1ccccc1N1CCN(C(=O)CSc2nc(N)cc(=O)[nH]2)CC1 -20.8%
Nc1nc(SCC(=O)Nc2ncc(C(F)(F)F)cc2Cl)n[nH]1 1.49%
COc1ccc(NC(=O)CSc2nc(O)cc(=O)[nH]2)c(OC)c1 14.7%
CC1=C(C(=O)OCc2ccccc2)C(c2ccoc2)C(C#N)=C(N)O1 (configuration not stated) 5.93%
CC(NC(=O)C(=O)N/N=C\c1ccc([N+](=O)[O-])cc1)c1ccccc1 (configuration not stated) 9.58%
CCOC(=O)/C(=C\c1cccnc1)C(=O)c1cc(C(C)=O)c(Nc2ccccc2)s1 -7.24%
Cc1ccc(NC(=O)COC(=O)Cc2csc(-c3ccc(Cl)cc3)n2)cc1C 5.09%
CCOC(=O)N1CCC(N(C(=O)Nc2cccc(OC)c2)C(C)CC)CC1 (configuration not stated) 7.02%
CCN(CC)CCN1C(=O)C(=O)/C(=C(/O)c2ccncc2)C1c1ccccc1 (configuration not stated) 45.4%
CCC1CCCCN1S(=O)(=O)c1ccc(NC(=O)CSc2ncccc2C(=O)O)cc1 (configuration not stated) -3.83%
CC1CCN(S(=O)(=O)c2ccc(NC(=O)Cc3ccccc3)cc2)CC1 2.2%
O=C(CSc1nc(-c2ccccc2)c(-c2ccccc2)o1)Nc1nnc(-c2ccccc2)s1 5.34%
Nc1cc(=O)[nH]c(SCC(=O)Nc2nnc(-c3ccccc3)s2)n1 34.9%
CC(=O)N1c2ccccc2C(=O)C1N1CCCCC1 (configuration not stated) 7.9%
CCn1c(SCC(=O)c2[nH]c(C)c(C(C)=O)c2C)nnc1-c1cccs1 12.2%
CC(C)CCNC(=O)C1CC(c2cccc([N+](=O)[O-])c2)=NO1 (configuration not stated) 3.11%
O=C(CC12CC3CC(C1)CC(CC(=O)N1CCCC1)(C3)C2)N1CCCC1 1.98%
NC(=O)CC[C@H](NC(=O)c1ccc(F)cc1)C(=O)OCC(=O)Nc1ccc(N2CCOCC2)cc1 -1.82%
C=C(C)c1cccc(C(C)(C)NC(=O)NCc2ccncc2)c1 5.4%
Fc1ccccc1-c1[nH]ncc1-c1nnnn1-c1ccccc1 6.84%
COc1ccc(N2CCN(c3oc(-c4ccccc4OC)nc3C#N)CC2)cc1 0.71%
CCOC(=O)N1CCN(c2cc(C)c(C(C)=O)cc2F)CC1 14.4%
O=C(CN1C(=O)C2C3c4ccccc4C(c4ccccc43)C2C1=O)N1CCOCC1 (configuration not stated) 4.26%
O=C(CN1C(=O)C2C3CC(C(Br)C3Br)C2C1=O)N1CCN(Cc2ccccc2)CC1 (configuration not stated) -4.45%
CCCCOCCCNC(=O)CC(C)c1ccccc1 (configuration not stated) 1.77%
CCOC(=O)N1CCN(C(=O)c2ccc3c(=O)n(Cc4ccc(Cl)cc4)c(=S)[nH]c3c2)CC1 -6.9%
CCCCn1c(=S)[nH]c2c(oc3ccc(Cl)cc32)c1=O 21.5%
O=C(COC(=O)/C=C/c1ccc(Cl)cc1Cl)NCCC1=CCCCC1 3.27%
O=c1cc(CSc2nnc(Nc3ccccc3)s2)nc2sccn12 24.3%
Cc1ccccc1Nc1nnc(SCc2cc(=O)n3ccsc3n2)s1 28.1%
C/C(=C\C(=O)O)C12CC3CC(CC(C3)C1)C2 11.6%
COc1ccc(NC(=O)/C=C/c2c(Cl)nc3ccccn23)cc1 -6.42%
CC(C)C[C@H](NC(=O)Nc1ccc(Oc2ccccc2)cc1)C(=O)O 38.9%
CCc1ccccc1NC(=O)N[C@H](C(=O)O)C(C)CC (some centres not stated) 23.6%
COC(=O)[C@H](C)NC(=O)Nc1ccc(Oc2ccccc2)cc1 -1.77%
CCC(C)[C@H](NC(=O)Nc1ccc(S(N)(=O)=O)cc1)C(=O)O (some centres not stated) 4.8%
CCc1c(C)sc2nc3c(C(=O)N4CCOCC4)cc(C(=O)c4ccccc4O)cn3c(=O)c12 5.44%
Cc1noc(C)c1C1(O)CCCCCCCCCCC1 0.02%
CSc1nc2ccccc2s1 13.1%
CCC1CSC(Nc2ccc(C(=O)/C=C/c3ccc(Br)cc3)cc2)=N1 (configuration not stated) 15.6%
CSc1ncc(Cl)c(C(=O)Nc2nnc(SC)s2)n1 13.3%
C=CCSc1nnc(NC(=O)c2ccc(Cl)nc2)s1 9.37%
CSc1ncc(Cl)c(C(=O)Nc2nnc(SC/C=C/c3ccccc3)s2)n1 29.5%
CCSc1ncc(Cl)c(C(=O)Nc2ccccc2)n1 -6.07%
O=C(CCn1cnc2ccccc21)N/N=C/c1ccccc1O -4.46%
CCOC(=O)CSc1nc(C(C)(C)C)nc2ccccc12 -0.8%
Cc1cc(C)c2c(=O)n(CC(=O)Nc3cccc(F)c3)sc2n1 -3.07%
CC1(C(=O)Nc2nnc(C(C)(C)C)s2)Cc2ccccc2C(=O)O1 (configuration not stated) 48.3%
CC1(C(=O)Nc2nnc(SCc3ccccc3)s2)Cc2ccccc2C(=O)O1 (configuration not stated) 45.4%
Cc1ccc(-c2noc(CNCCCN(C)C)n2)cc1 2.07%
Cn1c(=O)c2c(SCC(=O)N3CCOCC3)nc(C3CCCCC3)nc2n(C)c1=O -15.2%
O=C(Cc1ccc(-c2ccccc2)cc1)NCc1ccccc1 -2.44%
O=C(Cc1csc(NC(=O)c2ccccc2)n1)NO 28.3%
CS(=O)(=O)N(CC(=O)N1CCOCC1)Cc1ccc(Cl)cc1 -4.28%
CCC(=O)c1ccc(-c2ccccc2)cc1 -6.48%
CN(C)CC(=O)c1ccc(-c2ccccc2)cc1 68.2%
CC(C)(C)OC(=O)N1CCCC1C(=O)NC(Cc1ccccc1)C(=O)O (stereo not drawn) (Boc-Pro-Phe-OH; configuration not given here) 9.76%
CC(C)C(NC(=O)OC(C)(C)C)C(=O)N1CCCC1C(=O)NC(Cc1ccccc1)C(N)=O (stereo not drawn) (Boc-Val-Pro-Phe-NH2; configuration not given here) 17.4%
Cc1nn(-c2ccc(F)cc2)c(Cl)c1/C=C/C(=O)OCC(=O)Nc1ccc(F)cc1F 0.75%
O=C(c1ccccc1)c1ncc(C(F)(F)F)cc1Cl -12.8%
O=C(O)CCCCCn1c(SCC(=O)N2CCCC2)nc2ccsc2c1=O 14.5%
CCCCn1c(SCC(=O)c2ccc(O)c(O)c2)nc2ccsc2c1=O 19.5%
CNc1nc(Oc2ccc(C(=O)OC)cc2)nc(SC)n1 -13.4%
Cn1cc(Cl)c(-c2n[nH]c(=S)n2-c2ccccc2)n1 8.04%
CCOC(=O)c1c(NC(=O)CSc2nc3ccccc3c(=O)n2-c2ccccc2)sc(C(C)=O)c1C -1.44%
Cc1ccc(O)c(C(=O)c2cnn(C(=O)Cc3csc(C)n3)c2)c1 -1.8%
O=C(c1cnn(C(=O)COc2ccccc2F)c1)c1cc(F)ccc1O 1.06%
O=C(Cn1cnc2ccccc2c1=O)c1ccc(Cl)cc1 1.39%
COc1ccc(N(C(=O)C(C)C)S(=O)(=O)c2ccc(Cl)cc2)cc1 -1.25%
CCn1c(CNc2nc(-c3ccccc3)cs2)nnc1SCC(=O)NCc1ccco1 -5.1%
CCn1c(COc2ccc(C)cc2)nnc1SCC(=O)NCc1ccco1 6.34%
CCOc1ccc(Nc2nc(Cc3nnc(SCC(=O)c4ccc(C)cc4)o3)cs2)cc1 27.5%
CCOc1ccc(Nc2nc(Cc3nnc(SCC(N)=O)o3)cs2)cc1 27.7%

From PubChem BioAssay AID1619 (SRMLSC, 2009)
